Assay results reported in PubChem BioAssay (NCI).
About 83,000 compounds went through this panel and 20% of them were active in at least one assay; those are over-represented in the sample as a whole.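 Treatment: one concentration, 48 hours, 96-well format. Scoring: percent growth, with anything below 10 considered active.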 The source made the active and inactive calls.

Key:
Test in all cases: NCI-60 one-dose screen, 48 h (100 = growth as untreated, 0 = no growth, -100 = all killed)
Settings in all cases: 10 µM unless noted
[1] = test system: SK-MEL-2 melanoma
[2] = test system: EKVX NSCLC
[3] = test system: SN12C renal
[4] = test system: UO-31 renal
[5] = test system: TK-10 renal
[6] = test system: ACHN renal
[7] = test system: CAKI-1 renal
[8] = test system: A498 renal
[9] = test system: CCRF-CEM leukemia
[10] = test system: MOLT-4 leukemia

Measured: growth

Cc1ccc(S(=O)(=O)N2CCN(C(=O)CSc3nc4ccc(C)cc4[nH]3)CC2)cc1
inactive: [2] 97% | [3] 107% | [4] 93.3% | [5] 129% | [6] 113% | [7] 116% | [8] 99.7% | [9] 94.6% | [10] 74.4%
active: [1] 5.46%

NS(=O)(=O)c1ccc(-n2ncc3c(NC4CCCCC4)ncnc32)cc1
active: [4] 0.88%
inactive: [1] 103% | [2] 102% | [3] 97.5% | [5] 107% | [6] 92.3% | [7] 39.6% | [8] 106% | [9] 82.3% | [10] 72.6%

COc1cc(/C(Cl)=C/C=C/C(=O)c2c(C)[n+]([O-])c3ccc(Cl)cc3[n+]2[O-])cc(OC)c1OC
active: [9] 8.02%
inactive: [1] 28.5% | [2] 89.3% | [3] 31.9% | [4] 45.7% | [5] 71.6% | [6] 26.9% | [7] 41.3% | [8] 85.1% | [10] 12.4%

CN(C)CCC(=O)Nc1ccc(-n2cc(-c3cccc(NC(=S)Nc4cccc(-c5cn(-c6ccc(NC(=O)CCN(C)C)cc6)nn5)c4)c3)nn2)cc1
inactive: [1] 91.6% | [2] 101% | [3] 91.4% | [4] 135% | [5] 142% | [6] 117% | [7] 130% | [8] 108% | [9] 48.4% | [10] 47.2%

Nc1ccc2c(c1)Cc1cc(Cl)c(Cl)cc1-2
inactive: [1] 47.5% | [2] 48% | [3] 57.2% | [4] 63.6% | [5] 101% | [6] 66.8% | [7] 65.4% | [8] 60.1% | [9] 32.2% | [10] 70.2%

CCOC(=O)C1=CCC(n2cc(C)c(=O)[nH]c2=O)O1 (stereo not drawn)
inactive: [1] 105% | [2] 104% | [3] 101% | [4] 96.9% | [5] 118% | [6] 103% | [7] 85.8% | [8] 121% | [9] 98.8% | [10] 94.7%

O=C(COc1cccc(/C=C2\Oc3ccc4ccccc4c3C2=O)c1)c1ccc([N+](=O)[O-])cc1
inactive: [1] 44.3% | [2] 85.4% | [3] 98.2% | [5] 99.9% | [6] 98.4% | [7] 69.3% | [8] 108% | [9] 35.7% | [10] 32%
active: [4] -41.6%

Cc1nn(-c2nc3ccccc3s2)c(C)c1Oc1ccccc1O
active: [1] -9.64%
inactive: [2] 93.2% | [3] 73.2% | [4] 38.9% | [5] 100% | [6] 57.8% | [7] 98.8% | [8] 51.7% | [9] 76.6% | [10] 31.6%

c1ccc(N2c3nc4ccccc4cc3Sc3cc4ccccc4nc32)nc1
inactive: [1] 39.4% | [2] 68.9% | [3] 76.1% | [4] 26.9% | [5] 114% | [6] 92% | [7] 69% | [8] 73.2% | [9] 87.5% | [10] 78%

O=C(N/N=C/c1cccc(O)c1)c1ccc(C(F)(F)F)nc1Nc1cccc(C(F)(F)F)c1
active: [2] 5.06% | [3] 7.08% | [4] -9.68% | [6] -6.85% | [7] -22% | [9] -38.3% | [10] -20.5%
inactive: [1] 12.9% | [5] 15.6%

COc1cccc(/C=N\NC(=O)c2ccncc2)c1O
inactive: [1] 43.8% | [2] 78.8% | [3] 62.8% | [4] 29% | [5] 41.1% | [6] 31.2% | [7] 13.2% | [9] 11% | [10] 13.9%
